TDP1 cell CPT – growth inhibition of DT40 Tdp1-/-;hTDP1 cells with camptothecin (screen for TDP1 inhibitors); Potency, µM (top dose mostly 46.2 µM), for inactives: at the top dose activity change, negative = growth inhibition, most hits filed as inhibitors; 420,000 tested, 12% active; chicken DT40 Tdp1-/-;hTDP1 cells + 20 nM CPT, ATP luminescence, 48 h; further: potency means the concentration at half of the fitted maximal effect; nearly all actives have a fitted effect of over 55% in size
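Cell growth measured by CellTiter-Glo luminescence after a minimum 48 h, 37 C compound exposure with 20 nM CPT in Tdp1-knockout DT40 cells stably expressing hTDP1, seeded 400/well; qHTS titration format.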
ELG1 DNA repair – inhibitors of ELG1-dependent DNA repair in HEK293T cells | AID 504467 | Potency, µM (titrated, usually from 46.1 µM), inactives show top-dose activity change, negative = inhibition, usual class: inhibitors | HEK293T ELG1-luciferase reporter, luminescence, 16 h; DNA damage induced by 5-fluorouridine | 330,000 tested, 2.3% active; further: potency means the concentration at half of the fitted maximal effect; nearly all actives have a fitted effect of over 55% in size
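HEK293T cells expressing luciferase-tagged ELG1 (2,000/well) received 5-Fluorouridine plus compound or DMSO for 16 hr at 37 °C. Luciferase was read by ONE-Glo luminescence after 30 min at room temperature.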
DT40 TDP1 no CPT – qHTS for Inhibitors of human tyrosyl-DNA phosphodiesterase 1 (TDP1): qHTS in cells in absence of CPT | DT40 Tdp1-/- hTDP1 cells, no CPT, ATP luminescence, 48 h | Potency, µM (top dose mostly 46.2 µM), for the others: at the top dose activity change, negative = growth inhibition, hits mostly inhibitors | 420,000 tested, 15% active | AID 686978, 2013; further: potency means the concentration at half of the fitted maximal effect; nearly all actives have a fitted effect of over 55% in size
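Luminescent ATP content (CellTiter-Glo) served as the growth readout. Knockout chicken DT40 cells expressing human TDP1 were exposed to compounds without camptothecin for a minimum 48 hr at 37 °C.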
IL1B secr inh – blocks inflammasome-driven IL-1 beta release; AID 743279; THP-1 LPS/ATP IL-1B secretion, AlphaLISA, 16 h; active compounds read low; 360,000 tested, 4.7% active; activity change, % at 57.5 µM; in the data active means activity change below about -50%; inconclusive means mostly about -30% to -49%
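THP-1 cells pretreated 1 hr with compounds (up to 57.5 uM final), then stimulated with LPS (250 ng/mL final) plus ATP (1.25 mM final); secreted IL-1B measured by AlphaLISA after 16 hr, decreased signal indicating inhibition.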
RORgamma inh – blocks mouse ROR gamma transcriptional activity; P51450; Drosophila S2 Gal4-RORgamma UAS-luciferase reporter, 20 h; Potency, µM (doses to about 53.6 µM), without a hit: at the highest dose activity change, negative = inhibition, usual class: inhibitors; 310,000 tested, 5.4% active; AID 2551; further: potency means the concentration at half of the fitted maximal effect; nearly all actives have a fitted effect of over 60% in size
Target sequence (P51450 whole entry, looked up, the tested form may be a part): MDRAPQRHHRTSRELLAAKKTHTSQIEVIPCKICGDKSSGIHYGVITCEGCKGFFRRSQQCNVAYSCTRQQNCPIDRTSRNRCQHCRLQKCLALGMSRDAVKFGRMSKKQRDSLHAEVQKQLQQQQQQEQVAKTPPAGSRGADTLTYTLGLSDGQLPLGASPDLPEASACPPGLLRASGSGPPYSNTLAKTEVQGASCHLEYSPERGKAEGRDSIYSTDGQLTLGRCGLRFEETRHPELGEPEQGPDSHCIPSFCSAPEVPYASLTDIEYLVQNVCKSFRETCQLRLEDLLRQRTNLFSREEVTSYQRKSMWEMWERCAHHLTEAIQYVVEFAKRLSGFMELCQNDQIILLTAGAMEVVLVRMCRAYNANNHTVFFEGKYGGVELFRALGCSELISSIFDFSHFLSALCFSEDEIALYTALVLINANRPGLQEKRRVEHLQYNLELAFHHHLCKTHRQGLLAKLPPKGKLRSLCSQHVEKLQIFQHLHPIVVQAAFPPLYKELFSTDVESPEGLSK
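Stably transfected Drosophila Schneider cells are the test system, with ROR gamma fused to Gal4 and luciferase under UAS control; luminescence is read after 20 hr of 700 uM copper sulfate induction at ambient temperature.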
Gal4-VP16 FLuc – inhibits Gal4-VP16 luciferase reporter, ROR gamma counter-screen; Potency, µM (titrated, usually from 53.6 µM), inactives show at the top dose activity, negative = inhibition, usual class: inhibitors; Drosophila S2 Gal4-VP16 UAS-luciferase, luminescence, 20 h; 310,000 tested, 3.5% active;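 further: Gal4-VP16 expression switched on by copper sulfate through the metallothionein promoter; potency means the concentration at half of the fitted maximal effect; nearly all actives have a fitted effect of over 50% in size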
Numbers without * were called inactive; i = inactive; ? = inconclusive; . = not tested or not shown; [ ] = remark or other dose. In the library only some 21% were active in any assay of this set; here they are far more common. Unless noted, the call rests on the fitted dose curve; in most records, active means well fitted curve in the direction sought with a large enough effect; inconclusive means small, poorly fitted or top-dose-only effect, or another doubt; inactive means no such curve, though single readings can be large; an effect the other way counts as inactive or inconclusive. On the % scale 0 is the no-effect control and ±100 the full control effect.

SMILES	TDP1 cell CPT	ELG1 DNA repair	DT40 TDP1 no CPT	IL1B secr inh	RORgamma inh	Gal4-VP16 FLuc
C[C@@]12C(=O)Nc3ccc(Cl)cc3C(=O)N1[C@H]1c3cc(Br)ccc3OC[C@@H]1[C@@H]2c1ccccc1	23µM*	6%	?	-28	.	.
CC(C)c1ccc(C(=O)Nc2cccnc2)cc1	-1%	?	-27%	-4	?	-19%
Cc1ccc(OCC(=O)Nc2ccc3nn(-c4ccc(Cl)cc4)nc3c2)cc1	7%	.	-15%	.	.	.
C=CCNc1nc(-c2sc(NC(C)=O)nc2C)cs1	10µM*	27%	16µM*	-58*	?	12%
COc1ccc2[nH]c3c(c2c1)CCN1C(=O)N([C@@H](C)C(=O)NCc2ccccc2)C(=O)[C@]31C	?	-3%	?	-4	-11%	4%
COc1ccccc1-c1nnc(SCC(=O)NC2CC2)n1C	0%	?	-2%	-2	.	.
CCOC(=O)C1CCCN(S(=O)(=O)CCNC(=O)c2cccc(OC)c2)C1 (stereo not drawn)	-37%	?	-46%	-68*	.	.
O=C(CSc1ncn[nH]1)N1N=C2/C(=C/c3ccccc3)CCCC2C1c1ccccc1 (stereo not drawn)	?	-17%	?	-13	?	0%
Nc1ccc(-c2nc3c(Cl)cc(N)cc3[nH]2)cc1	5.8µM*	0%	7.3µM*	?	-14%	-7%
CCOC(=O)c1cc(-c2ccccc2)n(CCC(=O)Nc2ccc(Cl)c(C(F)(F)F)c2)c1C	3.7µM*	.	4.6µM*	.	.	.
CCCCC(=O)Nc1ccc(Br)cn1	5%	?	-2%	-14	?	?
CCC/C=C(\CCC)C(NC(=O)c1ccc(C(=O)OC)cc1)c1ccc(C(=O)OC)cc1 (stereo not drawn)	9.2µM*	.	7.3µM*	33	5%	2%
Cc1ccccc1C(=O)c1c[nH]c(C(=O)NCc2ccco2)c1	?	6%	?	-52*	37%	10%
CC(C)N(C(=O)Cn1cc(S(=O)(=O)CC(=O)Nc2ccccc2)c2ccccc21)C(C)C	?	-15%	-28%	i	27%	-11%
Cc1cc(C)c(C(N)=O)c(SCC(=O)c2cc(C)c(C)cc2C)n1	-27%	-5%	-26%	12	-3%	3%
Cc1[nH]nc2cn[nH]c12	-16%	13µM*	-7%	25	-16%[10 µM]	-3%
Cc1ccc(CC2S/C(=N/c3ccccn3)NC2=O)cc1 (stereo not drawn)	6%	?	-15%	14	2.8µM*	3.5µM*
CCn1cnc2cc(NCc3ccc(OC)cc3)ccc21	-25%	?	?	1	0%	0%
Cc1ccc(S(=O)(=O)N2CCCC(c3nc(-c4ccc(C)o4)no3)C2)cc1 (stereo not drawn)	-17%	-25%	-12%	-73*	36%	-6%
N[C@H](Cc1ccc(O)c(O)c1)C(=O)O	.	.	.	.	1%[10 µM]	-7%
CC(=O)c1cccc(NC(=O)Cc2coc3cc4c(cc23)CCC4)c1	?	-28%	6.5µM*	6	?	-1%
CCOC(=O)C1=C(c2ccccc2)O/C(=C(\C(=O)OC)C(F)(F)F)S1	-3%	-16%	-11%	-5	4%	-2%
O=S(=O)(c1ccccc1F)N1CCC(c2nc3ccccc3[nH]2)CC1	?	?	?	-1	21%	4%
CSc1ccc(NC(=O)CC(C)=O)cc1	-9%	29%	1%	-5	4%	7%
CC(=O)Nc1ccccc1-c1nc(CNC(=O)c2cc(C)ccc2C)c(C)o1	2%[9.04 µM]	.	-4%	.	.	.
SMILES	TDP1 cell CPT	ELG1 DNA repair	DT40 TDP1 no CPT	IL1B secr inh	RORgamma inh	Gal4-VP16 FLuc
COc1ccc(C)cc1NC(=O)CN(c1ccccc1)S(=O)(=O)N(C)C	-21%	.	-27%	.	.	.
Cc1ccc(-n2nc(CC#N)c(C#N)c2N)cc1	-5%	?	-20%	20	-20%	-6%
CC(Sc1nnc(Cc2cccs2)n1C1CC1)C(=O)NC1CCS(=O)(=O)C1 (stereo not drawn)	0%	3%	1%	-2	.	.
COCCNc1nc(Oc2cncc(Cl)c2)c2sccc2n1	?	.	?	-27	.	.
CCNC(=O)c1cc2c(c(-c3cccc(-c4cc5ccccc5o4)c3)n1)[C@H](CCO)N(C(=O)NC(C)C)C2	21µM*	.	9.2µM*	-23	.	.
COc1ccc(S(=O)(=O)c2cn(Cc3ccccc3)c3cc(N4CCCC4)c(F)cc3c2=O)cc1	?	.	5.2µM*	.	.	.
O=C1NC[C@@H](CCCCN2CCN(CCc3ccc(O)cc3)C(=O)C2=O)N(CCC2CCCCC2)C1=O	-2%	.	2%	-17	.	.
O=C(Nc1ccc2c(c1)OCO2)c1ccc2sc([C@@H]3O[C@H](CO)[C@@H](O)[C@H]3O)nc2c1	-22%	.	?	6	.	.
